UGM FP inh = blocks M. tuberculosis UGM enzyme. P9WIQ1. purified UGM, fluorescence polarization probe displacement. inhibition, % at 10 µM. actives 0.06% (n = 320,000); in the data active means inhibition above about 10%, passing the limit was not always enough
FBA Mtb inh = Mtb fructose-bisphosphate aldolase inhibition | purified M. tuberculosis FBA, fluorescence read-out | actives 2.3% (n = 360,000) | inhibition, % at 1 µM | P9WQA3; in the data active means inhibition above about 27%;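 further: 0% = vehicle and 100% = reference inhibitor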
GDH-TPI counter = inhibits GDH-TPI coupling enzymes, artifact for Mtb FBA screen; GDH-TPI coupled enzyme counterscreen, NADH absorbance; inhibition, % at 4.8 µM; actives 1.2% (n = 360,000); AID 588335; in the data active means inhibition above about 30%;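 further: 0% = DMSO wells and 100% = wells lacking the enzyme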
Rv3671c protease = inhibitors of M. tuberculosis serine protease Rv3671c | P9WHR9 | inhibition, % at 5.96 µM | actives 0.048% (n = 320,000) | AID 2606; in the data active means inhibition above about 38%;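 further: extracellular domain of Rv3671c used as enzyme; 0% = enzyme with DMSO and 100% = no enzyme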
Target sequence (P9WHR9 whole entry, looked up, the tested form may be a part): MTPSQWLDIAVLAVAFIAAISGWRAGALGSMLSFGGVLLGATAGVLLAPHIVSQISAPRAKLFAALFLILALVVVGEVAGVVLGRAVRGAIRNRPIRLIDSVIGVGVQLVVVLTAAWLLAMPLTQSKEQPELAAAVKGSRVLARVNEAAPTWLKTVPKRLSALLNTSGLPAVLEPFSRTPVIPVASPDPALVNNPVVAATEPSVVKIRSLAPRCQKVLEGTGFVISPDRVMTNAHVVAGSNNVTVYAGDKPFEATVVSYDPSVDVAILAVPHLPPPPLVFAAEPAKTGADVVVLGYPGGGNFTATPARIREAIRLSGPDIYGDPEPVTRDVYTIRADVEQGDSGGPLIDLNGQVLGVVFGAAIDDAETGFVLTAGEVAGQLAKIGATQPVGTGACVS
* = called active by the depositor. Sampled rows, rich in hits. Any-hit rate of the full collection: about 3.5%.

Screening Cc1c(CC(=O)O)c(=O)oc2cc(OCc3ccc(F)cc3F)ccc12 returned UGM FP inh -1, FBA Mtb inh 156*, GDH-TPI counter 18 and Rv3671c protease -5.
Cc1cc(NCCCN(C)C)n2c(nc3ccccc32)c1C#N was read as UGM FP inh -2, FBA Mtb inh active, GDH-TPI counter 5 and Rv3671c protease 1.
For Cc1cc(=O)oc2cc(OCC(=O)OCC(=O)Nc3ccccc3C(C)C)ccc12 the results were UGM FP inh -1, FBA Mtb inh 26, GDH-TPI counter 10 and Rv3671c protease -10.
For CC(CC(=O)c1ccccc1)=NCC(O)CN=C(C)CC(=O)c1ccccc1 (stereo unspecified) the results were FBA Mtb inh 0 and GDH-TPI counter 55*.
`O=C(Nc1cc2nn(-c3ccccc3)nc2cc1Cl)c1ccco1` gave UGM FP inh 3, FBA Mtb inh 9, GDH-TPI counter 38* and Rv3671c protease -6.
For COCc1ccc(CN2CCC(n3nccc3NC(=O)CCOc3ccccc3)CC2)o1 the results were UGM FP inh -1, FBA Mtb inh -3, GDH-TPI counter -3 and Rv3671c protease 5.
For O=C(Nc1nnc(-c2ccncc2)o1)c1cccc(N2C(=O)CCC2=O)c1 the results were UGM FP inh -1, FBA Mtb inh 5, GDH-TPI counter 38* and Rv3671c protease 1.
`O=C(CNc1cccc(S(=O)(=O)N2CCCC2)c1)Nc1ccc(F)cc1F` gave UGM FP inh 0, FBA Mtb inh 0, GDH-TPI counter 3 and Rv3671c protease -2.
CNC(=O)c1cc2c(=O)n3cccc(C)c3nc2n(C(C)C)c1=N was read as UGM FP inh 2, FBA Mtb inh active, GDH-TPI counter 7 and Rv3671c protease 7.
CC1(C)Cc2c(c(N3CCOCC3)nc3sc4c(NCCN)ncnc4c23)CO1 was read as FBA Mtb inh 12 and GDH-TPI counter 47*.
For O=C(NNC(=O)C1CCCCC1)c1ccc(Br)cc1 the results were UGM FP inh 1, FBA Mtb inh 2, GDH-TPI counter 8 and Rv3671c protease -6.
CCOc1cc(/C=C2/SC(=S)N(CC(=O)O)C2=O)ccc1OC(=O)c1cccs1 was read as UGM FP inh -4, FBA Mtb inh 3, GDH-TPI counter 41* and Rv3671c protease -8.
Screening CN(C)c1c2ccccc2nc2c(F)c(F)c(F)c(F)c12 returned UGM FP inh -1, FBA Mtb inh 117*, GDH-TPI counter 1 and Rv3671c protease -2.
For Cc1ccccc1-c1cc2nc(C)c(C)c(=O)n2[nH]1 the results were UGM FP inh 1, FBA Mtb inh 16 and GDH-TPI counter -6.
For CCCn1nc(C(=O)Oc2ccc3c(C)cc(=O)oc3c2)c2ccccc2c1=O the results were UGM FP inh 0, FBA Mtb inh active, GDH-TPI counter 6 and Rv3671c protease 0.
For O=C(NNC(=O)c1ccccc1Cl)c1ccc2c(c1)OCCO2 the results were UGM FP inh 3, FBA Mtb inh -3, GDH-TPI counter -4 and Rv3671c protease -1.
Screening COc1ccc2[nH]c(C(=O)NCc3ccccc3)c(C)c2c1 returned UGM FP inh 1, FBA Mtb inh 40*, GDH-TPI counter 3 and Rv3671c protease -7.
`O=C(Nc1ccc(S(=O)(=O)Nc2ncccn2)cc1)c1ccc2ncsc2c1` gave UGM FP inh 3, FBA Mtb inh 2, GDH-TPI counter 5 and Rv3671c protease 2.
COC(=O)c1ccccc1S(=O)(=O)N1CCC(C(=O)OCC(=O)c2ccccc2OC)CC1 was read as UGM FP inh 0, FBA Mtb inh 1, GDH-TPI counter 6 and Rv3671c protease -6.
For COc1ccc(C(=O)Nc2nnc(S(=O)(=O)N3CCC(C)CC3)s2)cc1OC the results were UGM FP inh -1, FBA Mtb inh 4, GDH-TPI counter 46* and Rv3671c protease -1.
`COc1ccccc1NS(=O)(=O)c1cc(N)ccc1N1CCCC1` gave UGM FP inh 23*, FBA Mtb inh 2, GDH-TPI counter 5 and Rv3671c protease 3.
CC1(C(=O)NS(=O)(=O)c2ccc(C#N)cc2)CCN1C(=O)CC1CCCCC1 (stereo unspecified) was read as FBA Mtb inh -3 and GDH-TPI counter 6.
COc1ccccc1Cc1c(-c2cccc(Cl)c2)nc2ccc(C)cn12 was read as FBA Mtb inh 10.
CCOC(=O)c1c(C)[nH]c(C)c1S(=O)(=O)N1CCOCC1 was read as UGM FP inh 0, FBA Mtb inh 0, GDH-TPI counter 1 and Rv3671c protease -7.
Screening Cc1ccccc1N(CC(=O)N/N=C/c1ccccc1Cl)C(=O)c1ccccc1 returned UGM FP inh 0, FBA Mtb inh 0, GDH-TPI counter 12 and Rv3671c protease -15.
`COc1ccc(OC)c(S(=O)(=O)Nc2cccc3ccc(O)cc23)c1` gave UGM FP inh 4, FBA Mtb inh -2, GDH-TPI counter 15 and Rv3671c protease 4.
Cc1cc(C)cc(OCC(=O)N(Cc2ccccc2)C2CCS(=O)(=O)C2)c1 (stereo unspecified) was read as UGM FP inh 0, FBA Mtb inh 1, GDH-TPI counter -2 and Rv3671c protease -5.
CC1(C)CC(=O)C=C(c2ccccc2-c2ccc(S(C)(=O)=O)cc2)C1=O was read as FBA Mtb inh -2 and GDH-TPI counter 4.
`Cc1sc(=NC(=O)c2ccco2)n(C)c1-c1ccccc1` gave UGM FP inh 0, FBA Mtb inh 0, GDH-TPI counter 39* and Rv3671c protease 0.
For CCCCNC(=O)c1ccc2nc(-c3ccco3)c(-c3ccco3)nc2c1 the results were UGM FP inh -2, FBA Mtb inh 0, GDH-TPI counter -2 and Rv3671c protease 5.
COc1ccc(/C=C2\SC(=O)N(CCn3cnnn3)C2=O)cc1 was read as UGM FP inh 1, FBA Mtb inh -2, GDH-TPI counter 38* and Rv3671c protease -6.
For O=C(Nc1nc2ccccc2n1CCN1CCOCC1)c1cn(-c2ccccc2)nc1-c1ccccc1 the results were UGM FP inh -1, FBA Mtb inh 1, GDH-TPI counter 42* and Rv3671c protease -26.
For CCC(CC)c1nnc(NC(=O)COc2ccc3c(C)cc(=O)oc3c2)s1 the results were UGM FP inh 6, FBA Mtb inh 2, GDH-TPI counter 14 and Rv3671c protease 1.
`Nc1nc(Nc2ccc(Cl)cc2)c(NC=O)c(=O)[nH]1` gave UGM FP inh 1, FBA Mtb inh 0, GDH-TPI counter 3 and Rv3671c protease -5.
For Cc1c(C)c2ccc(OCC(=O)N3CC[C@@]4(O)CCCC[C@H]4C3)cc2oc1=O the results were UGM FP inh 0, FBA Mtb inh 87*, GDH-TPI counter 9 and Rv3671c protease 1.
Screening Cn1cc(/C=C2\C(=O)NC(=O)N(c3ccccc3)C2=O)c2ccccc21 returned UGM FP inh 14*, FBA Mtb inh -5, GDH-TPI counter 9 and Rv3671c protease -5.
For O=C1N/C(=N/S(=O)(=O)Cc2ccccc2)S/C1=C/c1ccc2c(c1)OCO2 the results were UGM FP inh -1, FBA Mtb inh 3, GDH-TPI counter 35* and Rv3671c protease -21.

Screens (PubChem BioAssay)
